# Measurements reported in ChEMBL document CHEMBL3433997, “St. Jude Leishmania screening dataset” (2016).
# Biological target: Glucose transporter (Leishmania mexicana) (UniProt O61059)
# Experiment: ST_JUDE_LEISH: Cytotoxicity at 2uM final concentration against transgenic Leishmania Mexicana promastigotes LmGT2 that are glucose transport deficient and complemented with the L. Mexicana glucose transporter 2. Activity is measured by DNA content using SYBR green in vitro
# Format: functional
row,SMILES,inhibition
1,O=C(Nc1ccc(OC2CCN(Cc3ccsc3)C2)c(Cl)c1)c1cccs1 (stereo not given),2.52%
2,Cc1nc2ccc(S(=O)(=O)Nc3ccc(C(=O)N[C@@H](CCC(=O)O)C(=O)O)cc3)cc2c(=O)[nH]1,0.45%
3,COc1ccc2[nH]cc(C3CCN(CCCCCNC(=O)c4ccc(-c5ccccc5)cc4)CC3)c2c1,2.9%
4,O=c1ccc2ccc(F)cc2n1CCN1CCC(NCc2ccc(-c3ccccn3)s2)CC1,-0.91%
5,CN1C(=O)C(=O)N(CCCCCONC(=N)N)C1=S,9.97%
6,COC(=O)c1ccc2nc(-c3cc(OC)c(O)c(C(=O)NC4CCN(Cc5ccccc5)CC4)c3)[nH]c2c1,7.01%
7,CC(C)C1C(O)=C(c2ccc3ccccc3c2)C(=O)N1CC1CCCCC1 (stereo not given),-8.52%
8,Cc1cc(C(=O)CN2C(=O)NC3(CCOc4ccccc43)C2=O)c(C)n1Cc1ccc(F)cc1 (stereo not given),1.1%
9,CCC(ON1C(N)=NC(N)=NC1(C)C)c1ccc(Cl)cc1 (stereo not given),10.4%
10,Oc1cc(Nc2ccnc3cc(-c4ccc(CN5CCCCC5)o4)ccc23)c(Cl)cc1F,3.68%
11,COc1ccccc1Nc1nc(C)cc(NCc2ccc(-c3c(C)noc3C)cc2)n1,0.51%
12,c1ccc(Oc2ccc(Nc3ccnc4cc(-c5ccc(CNCCN6CCOCC6)o5)ccc34)cc2)cc1,0.92%
13,O=C(/C=C/c1ccc(Cl)c(Cl)c1)NCCCCCN1CCCN(C(=S)Nc2ccc(Cl)c(Cl)c2)CC1,0.13%
14,CN1CCC(NCc2ccc(-c3ccc(Cl)cc3)cc2)CC1,4.44%
15,Cc1cccc(CNc2nc(C)cc(N[C@@H](Cc3ccccc3)C(=O)NCc3cccc(F)c3)n2)c1,2.83%
16,CN1CCN(CCNc2c3ccccc3nc3ccc4ccccc4c23)CC1,12.5%
17,CCOc1ccc(-c2nonc2NC(=O)c2ccccc2F)cc1OCC,1.47%
18,O=C(NCCCCN1CCC(c2ccc3c(c2OCCCO)CCCC3)CC1)c1ccc(-c2ccc(C(F)(F)F)cc2)cc1,2.9%
19,Oc1ccc2[nH]c(-c3cccs3)nc2c1CN1CCC(O)(c2ccccc2)CC1,9.03%
20,CC(=O)c1sc2ccccc2c1O,1.24%

row,SMILES,inhibition
1,N=C(N)NC(=O)Nc1cc(Br)c(Cl)c(C(F)(F)F)c1,0.66%
2,O=C(Nc1ccc(-c2cccc(-c3nc4ccccc4[nH]3)c2)cc1)Nc1ccc(F)c(F)c1F,0.32%
3,CCCC(CNCc1ccccc1)CNc1cc(=O)c2ccccc2[nH]1 (stereo not given),-0.73%
4,Cc1cccc2nc(-c3cccc(-c4cccc(NC(=O)C(C)CN(C)C)c4)c3)[nH]c12 (stereo not given),2.3%
5,CC(C)n1cc2c(ccc3nc(N)nc(N)c32)n1,5.96%
6,C=CCOC(=O)N1CCC(CNCc2ccc(-c3cccc(-c4nc5cccc(C)c5[nH]4)c3)cc2)C1 (stereo not given),-2.77%
7,CC1(C)N=C(N)N=C(N)N1OCCCOc1cc(Cl)c(Cl)cc1Cl,2.71%
8,Cc1ccc2[nH]c3ccccc3c(=O)c2c1,1.77%
9,COc1cc(-n2cnc3cc(-c4ccc(Cl)cc4)sc3c2=O)ccc1OCCN1CCC(c2cccc(NC(C)=O)c2)CC1,3.05%
10,CC1(C)CCC(=Cc2ccc(Cl)cc2)CC1(O)Cn1ccnc1 (stereo not given),3.82%
11,COc1ccc(O)cc1/C=N/Nc1ccnc2cc(Cl)ccc12,9.21%
12,O=C(Nc1ccc(N2CCCCC2)c(Cl)c1)c1nc[nH]n1,1.65%
13,COc1ccc2ncc(F)c(CCN3CC(O)C(CNCc4ccccc4)C3)c2n1 (stereo not given),4.78%
14,Cc1[nH]c2ccccc2c1C(=O)C(C)Sc1nnc(-c2ccccc2Br)[nH]1 (stereo not given),0.86%
15,O=[N+]([O-])c1ccccc1C=NN=c1cc[nH]c2ccccc12,-0.01%
16,O=C(Nc1cccc(CCNCc2ccccc2)c1)Nc1cccc2ccccc12,10.9%
17,CCOc1ccc(-c2nonc2NC(=O)c2cccs2)cc1OCC,-0.56%
18,OC(CNc1ccnc(Nc2ccc(Cl)cc2)n1)c1cccc(C(F)(F)F)c1 (stereo not given),0.49%
19,CCN1CCN(c2cc(C)c3cc(NC(=O)c4ccc(N(CC)CC)cc4)ccc3n2)CC1,-3.38%
20,c1cc(CN2CCC(CCN3CCCCC3)CC2)cc(-c2csc(-c3nc4ccccc4[nH]3)c2)c1,4.01%
